Compounds without any hit were thinned out: in the full panel of roughly 83,000, 20% have a hit.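 Results are percent growth after 48 hours of single-concentration exposure. 100 means growth as in untreated cells, lower positive values show inhibition; negative values down to -100 show cell death.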 A number with no mark means an inactive call. Active and inactive are the calls of the source. The calls were made as follows: active = growth percent below 10; inactive = the rest.

Common to all, as to assay: NCI-60 one-dose screen, 48 h (100 = growth as untreated, 0 = no growth, -100 = all killed)
What all share (details): 10 µM unless noted

Test [1] concerns NCI-H23 lung.
Test [2] deals with NCI-H226 lung.
The subject of test [3] is NCI-H322M lung.
The subject of test [4] is HOP-62 NSCLC.
The subject of test [5] is NCI-H460 lung.
The test system of test [6] is HOP-92 NSCLC.
Test [7] has as its system A549/ATCC NSCLC.
For test [8], the system named is 786-0 renal.
Test [9] concerns COLO 205 colon.
Test [10] relates to DU-145 prostate.
Test [11] concerns K-562 leukemia.
The test system of test [12] is MALME-3M melanoma.
In test [13] the test system is MDA-MB-231 breast.
Test [14] relates to RXF 393 renal.
Test [15] deals with SF-268 CNS.
Test [16] relates to SF-295 CNS.
The subject of test [17] is SF-539 CNS.
For test [18], the system named is UACC-257 melanoma.
The test system of test [19] is M14 melanoma.
For test [20], the system named is NCI-H522 lung.

For `CCOC(=O)c1cc(C)[nH]c(=O)c1C#N`, the growth was 97.5% in [1]; 101% in test [2]; 93.6% in test [3]; 97.3% in test [4]; 114% in test [5]; 104% in test [6]. For the same molecule, the growth is 98.5% in test [7]; 100% in [8]; 114% in test [9]; 113% in [10]; 82.6% in [11]; 123% in test [12]. Moreover, the growth in test [13] was 116%; in test [14], 98.1%; in test [15] it was 105%; in test [16], 93.5%; in test [17], 95.6%; in test [18], 93%.
Turning to `Nc1ncc([N+](=O)[O-])cn1`, the growth in test [1] is 102%; in test [2] it was 103%; in test [3], 95%; in [4], 103%; in test [5], 111%; in [6] it was 93.7%. Further, the growth in [7] was 90.1%; in test [8], 105%; in [9], 119%; in [10], 104%; in test [11], 108%; in [12] it was 103%. Further, the growth was 98.4% in test [13]; 110% in [14]; 98.4% in [15]; 105% in test [16]; 105% in test [17]; 84.7% in test [18]. Further, the growth in test [19] was 100%.
For the molecule `NC(=S)N/N=C/c1ccc(Cl)cc1`, the growth in test [1] was 98.1%; in test [2] it was 97.5%; in test [3], 104%; in [4] it was 113%; in [5] it was 106%; in test [6], 91%. Also, the growth in test [7] was 106%; in [8], 104%; in test [9], 131%; in test [10] it was 120%; in [11], 92.8%; in test [12] it was 109%. Moreover, the growth is 111% in [13]; 97.4% in test [14]; 109% in test [15]; 97.4% in test [16]; 106% in test [17]; 91.7% in test [18]. Also, the growth in [19] was 108%.
Regarding `COc1ccc2c(ccc[n+]2C)c1`, the growth in test [1] was 99.6%; in [2] it was 110%; in [3] it was 105%; in [4], 106%; in [5] it was 106%; in [6], 110%. Also, the growth was 108% in [7]; 97.3% in test [8]; 111% in test [9]; 126% in [10]; 110% in test [12]; 101% in test [13]. The growth in [14] was 136%; in test [15] it was 125%; in [16] it was 114%; in [17] it was 101%; in [18], 98.2%; in test [19], 108%.
On to `Cc1ccc(C(C)C)c(OCC(=O)O)c1`, for which the growth in test [1] is 107%; in test [2], 105%; in [3] it was 107%; in test [4], 101%; in test [5], 107%; in test [6] it was 98%. The growth was 90.8% in test [7]; 102% in test [8]; 107% in test [9]; 121% in test [10]; 108% in test [11]; 107% in test [13]. Further, the growth in test [14] was 114%; in [15], 97.5%; in [16], 101%; in test [17] it was 103%; in test [18] it was 88.3%.
With `C[n+]1c(/C=C\C=C\N2CCCCC2)sc2ccccc21`, the growth was 12.1% in test [1]; 17.7% in [2]; 17.6% in test [3]; -29.1% (active) in test [4]; 0.479% (active) in test [5]; -42.3% (active) in test [6]. For the same molecule, the growth in test [7] is -13.7% (active); in test [8], -42.4% (active); in test [9], -42.7% (active); in test [10], 23.1%; in [11], -14.4% (active); in test [12], -4.48% (active). In addition, the growth was 17.7% in [13]; 12.9% in [15]; -10.3% (active) in test [16]; 4.51% (active) in test [17]; -44% (active) in test [18]; 0.396% (active) in test [19].
`COc1cccc(N=CNc2cccc(OC)c2)c1`: the growth in [1] was 98.3%; in test [2], 99.7%; in [3], 96%; in test [4], 103%; in test [5] it was 109%; in test [6], 93.5%. Besides, the growth in [7] was 92.4%; in test [8], 98.8%; in [9], 107%; in [10], 107%; in test [11] it was 66%; in test [13] it was 91.9%. Besides, the growth is 105% in test [14]; 105% in test [15]; 112% in test [16]; 98.3% in test [17]; 106% in test [18]; 104% in [19].
For the molecule `CCCCCCCCCCCCCCCCCC(=O)NCCNC(=O)CCCCCCCCCCCCCCCCC`, the growth in test [1] was 95.2%; in test [2], 107%; in [3] it was 72.4%; in [4], 89.8%; in test [5] it was 98.8%; in [6], 37.4%. In addition, the growth in [7] was 94.5%; in test [8], 91.9%; in test [9], 84.5%; in test [10], 97.5%; in test [11], 57.4%; in test [12], 93.5%. In addition, the growth in test [13] is 75.3%; in test [14], 109%; in test [15], 89.3%; in test [16], 100%; in [17], 96.9%; in test [18], 105%. The growth in [19] is 95.6%.
For `Nc1ncnc(Nc2ccc(C(F)(F)F)cc2)n1`, the growth in test [1] is 100%; in test [2], 103%; in [3], 102%; in test [4], 103%; in test [6], 76.7%; in test [20], 98.5%. For the same molecule, the growth in [7] was 93.6%; in test [8] it was 97.7%; in [9], 108%; in [10], 107%; in [11] it was 98.9%; in test [12] it was 105%. The growth was 102% in test [13]; 113% in test [14]; 101% in test [15]; 101% in [16]; 107% in [17]; 95.5% in [18]. Also, the growth in test [19] was 103%.
Regarding `NC(=O)OCCO`, the growth in [1] was 99.3%; in test [2], 99.5%; in test [3] it was 97%; in test [4], 105%; in test [6] it was 102%; in test [20], 96.1%. Also, the growth was 99.7% in test [7]; 95% in test [8]; 113% in test [9]; 104% in [10]; 82.9% in test [11]; 84.7% in test [12]. Besides, the growth in test [13] is 109%; in test [14] it was 110%; in test [15], 97.7%; in [16], 106%; in test [17] it was 108%; in [18], 95.6%.
As to `C=C1CC2(OC1=O)C(=O)N(C)c1ccc(I)cc12` (stereo unspecified), the growth is -62.6% (active) in [1]; -37.3% (active) in test [2]; 50.6% in test [3]; 58.9% in [4]; -95.7% (active) in [6]; -56.9% (active) in test [20]. The growth in test [7] was -19.3% (active); in test [8], -71.5% (active); in test [9] it was -84.2% (active); in [10], -95.2% (active); in [11], -50% (active); in test [12] it was -77.1% (active). Moreover, the growth in [13] is -2.19% (active); in test [14], -73.4% (active); in test [15] it was -75% (active); in [16], 55.4%; in test [17], -88.2% (active); in test [18], -69.3% (active). For the same molecule, in test [19], the growth was -76.6% (active).
For the molecule `C=CC1=NC(C)(C)CC(C)O1` (stereo unspecified), the growth in [1] was 114%; in [2], 111%; in test [3], 108%; in test [4], 110%; in [6], 105%; in test [7], 104%. Besides, the growth in [8] was 103%; in test [9], 116%; in test [10], 113%; in test [11], 107%; in test [12], 107%; in test [13], 110%. Besides, the growth in test [15] is 109%; in test [17], 97.8%; in [18], 95.4%; in test [19], 112%.
As to `O=C1C=CC(=O)C2=C1CCCC2`, the growth was 86.4% in test [1]; 79.6% in test [2]; 92% in [3]; 92.4% in [4]; 135% in test [6]; 94% in [20]. Further, the growth in [7] is 95.8%; in test [8], 107%; in test [9], 110%; in test [10], 101%; in test [11], 46.3%; in test [12], 91.9%. For the same molecule, the growth in [14] is 103%; in test [15], 93.7%; in test [16], 104%; in test [17], 104%; in [18] it was 95.6%; in test [19] it was 96.4%.
For the molecule `O=S(=O)(OCCOS(=O)(=O)c1ccccc1)c1ccccc1`, the growth is 95% in [1]; 87.6% in [2]; 97.6% in test [3]; 94.9% in test [4]; 99.5% in test [6]; 90.5% in test [20]. Further, the growth was 93.3% in test [7]; 93.5% in test [8]; 112% in test [9]; 100% in [10]; 96.4% in test [11]; 86% in test [12]. Besides, the growth is 111% in [13]; 96% in test [14]; 92.6% in [15]; 102% in [16]; 102% in test [17]; 97.2% in test [18]. In [19], the growth is 92.3%.
In the case of `CCCCCCCCCCCCSC1=C(Cl)C(=O)C(OC)=C(OC)C1=O`, the growth is 43.7% in test [1]; 74.6% in test [2]; 75.8% in [3]; 75.2% in test [4]; 57.9% in test [6]; -63.3% (active) in [20]. For the same molecule, the growth is 29.4% in test [7]; 65.6% in test [8]; 55.4% in [9]; 60.2% in test [10]; 28.2% in test [11]; 12.5% in test [12]. The growth in test [13] is 55.5%; in [14], 34.1%; in test [15] it was 46.1%; in [16], 38.3%; in test [17] it was 41.5%; in test [18], 26.8%.
With `O=C(CCCl)OCCOc1ccccc1`, the growth in [1] is 96.2%; in test [2], 104%; in test [3], 97%; in test [4], 105%; in test [6], 86.7%; in test [20], 98.2%. For the same molecule, the growth in test [7] was 102%; in test [8], 99.4%; in [9] it was 103%; in test [10], 101%; in [11], 93.2%; in test [12], 97.7%. For the same molecule, the growth in [13] is 111%; in [14] it was 112%; in test [15], 94.6%; in [16], 105%; in test [17] it was 95.8%; in test [18], 110%. Also, the growth in test [19] is 102%.
Regarding `CCOC(=O)c1cc(Cl)c(O)c(Cl)c1`, the growth in test [1] is 103%; in [2], 103%; in [3], 117%; in [4], 106%; in [6], 109%; in test [20], 103%. For the same molecule, the growth in test [7] is 100%; in [8], 107%; in test [9], 99.6%; in test [10], 104%; in test [11], 121%; in [12], 114%. The growth was 106% in test [13]; 116% in [14]; 97.7% in [15]; 103% in test [16]; 106% in test [17]; 109% in test [18]. For the same molecule, the growth in [19] is 105%.

Source of the values: PubChem BioAssay (NCI).
